The source made the active and inactive calls. The rule behind the calls is not given here.
test: V-ATPase proton transport modulators in yeast, dose response, S. cerevisiae, pHLuorin, powder set 4 (AID 652071); details: S. cerevisiae pHLuorin cytosolic pH fluorescence; series mostly up to 100 µM; response change, sign ambiguous: at the top concentration

Response change, sign ambiguous, inactive:
CN1CCN(c2ccccc2NC(=O)c2cccc(Cl)n2)CC1 14.3%
CN(C)Cc1ccc(C(=O)Nc2ccccc2N2CCN(C)CC2)o1 -7.11%
CC(=O)N1CCN(c2ccccc2NC(=O)c2ccc(S(C)(=O)=O)o2)CC1 -31.2%
CS(=O)(=O)c1cccc(C(=O)Nc2ccccc2N2CCCCC2)c1 7.01%
CC(=O)N1CCN(c2ccccc2NC(=O)c2cccc(Br)n2)CC1 32.9%
CC(=O)N1CCN(c2ccccc2NC(=O)c2cccc(CC#N)c2)CC1 -0.81%
CC(=O)N1CCN(c2ccccc2NC(=O)c2cccc(Cl)n2)CC1 16.4%
CN1CCN(c2ccccc2NC(=O)c2cccc(CC#N)c2)CC1 -0.68%
CC(=O)N1CCN(c2ccccc2NC(=O)c2occc2-c2ccccc2)CC1 42.4%
CN1CCN(c2ccccc2NC(=O)c2cccc(S(=O)(=O)N(C)C)c2)CC1 14.1%
CN1CCN(c2ccccc2NC(=O)c2ccc(C(N)=O)o2)CC1 -14.2%
N#CCc1cccc(C(=O)Nc2ccccc2N2CCCCC2)c1 -36.8%
O=C(Nc1ccccc1N1CCCCC1)c1cncc(Cl)n1 -28.4%
CS(=O)(=O)c1cccc(C(=O)N2CCN(c3nc4ccc(F)cc4s3)CC2)c1 -19.9%
CN1CCN(c2ccccc2NC(=O)c2ccc(Cl)o2)CC1 12%
CN1CCN(c2ccccc2NC(=O)c2cccc(C(F)(F)F)n2)CC1 8.13%
CC(=O)N1CCN(c2ccccc2NC(=O)c2cccc(CS(C)(=O)=O)c2)CC1 13.3%
CN(C)S(=O)(=O)c1cccc(C(=O)Nc2ccccc2N2CCCCC2)c1 -24.9%
O=C(Nc1ccccc1N1CCCCC1)c1cccc(Br)n1 -14.9%
O=C(c1occc1-c1ccccc1)N1CCN(c2nc3ccc(F)cc3s2)CC1 78.3%
CN1CCN(c2ccccc2NC(=O)c2ccc(C(C)(C)C)o2)CC1 -20.7%
CC(=O)N1CCN(c2ccccc2NC(=O)c2ccc(Br)o2)CC1 15%
CC(=O)N1CCN(c2ccccc2NC(=O)c2cncc(Cl)n2)CC1 -21.5%
Cc1ccc(C(=O)Nc2ccccc2N2CCN(C)CC2)o1 -17.8%
O=C(c1ccc(Cl)o1)N1CCN(c2nc3ccc(F)cc3s2)CC1 -3.92%
CN1CCN(c2ccccc2NC(=O)c2cncc(Cl)n2)CC1 -1.67%
CN1CCN(c2ccccc2NC(=O)c2cccc(C(=O)N(C)C)c2)CC1 5.41%
N#CCc1cccc(C(=O)N2CCN(c3nc4ccc(F)cc4s3)CC2)c1 19.6%
Cc1ccc(C(=O)Nc2ccccc2N2CCCCC2)o1 -65.7%
NC(=O)c1ccc(C(=O)Nc2ccccc2N2CCCCC2)o1 -23.9%
CN1CCN(c2ccccc2NC(=O)c2cncc(N)n2)CC1 -3.21%
CN1CCN(c2ccccc2NC(=O)c2cnc(N)o2)CC1 4.32%
CC(C)(C)c1ccc(C(=O)Nc2ccccc2N2CCCCC2)o1 -24.8%
O=C(Nc1ccccc1N1CCCCC1)c1cccc(C(F)(F)F)n1 -18.9%
CN1CCN(c2ccccc2NC(=O)c2cccc(S(C)(=O)=O)c2)CC1 1.86%

Source: PubChem BioAssay AID652071 (NMMLSC, 2013)
